PubChem BioAssay AID651958 (The Scripps Research Institute Molecular Screening Center, 2012)
Out of some 370,000 compounds screened, about 2,000 (0.54%) were called active. The list comes from a sample in which actives are over-represented; it also holds similar structures and randomly drawn compounds. A number with no mark means an inactive call. No stated cut-off is given here; in the data, active means inhibition above about 30%; inactive means the rest.

Tested on: Crimean-Congo hemorrhagic fever virus L polyprotein viral ovarian tumor (vOTU) protease domain
Assay: CCHFV vOTU protease inhibitors, primary screen, biochemical, Pep-AMC substrate, fluorescence (AID 651958); further: 0% = vehicle wells with enzyme and 100% = no enzyme wells
Details: at 11.5 µM, hits give high values

Row | SMILES | inhibition
1 | COc1ccc(/C=C2\N=C3CCCN3C2=O)cc1 | 5.48%
2 | Cc1noc(C)c1S(=O)(=O)Nc1ccc(C(=O)O)cc1 | 7.91%
3 | COCc1[nH][nH]c(=O)c1C=Nc1ccc(F)cc1F | 4.69%
4 | COc1ccccc1CNS(=O)(=O)c1cc2c3c(c1)CCC(=O)N3CCC2 | 31.9% (active)
5 | COc1ccc2c(c1)[C@H]1[C@H](CO2)[C@H](c2ccccc2)[C@]2(C)C(=O)Nc3cc(F)c(F)cc3C(=O)N12 | 0.66%
6 | Cc1ccccc1CN1CCN(C(=O)c2cccc(F)c2)CC1 | 6.94%
7 | CCCCC[C@@H]1C=C(C(=O)O)[C@H](c2ccc(C#N)cc2)N1S(=O)(=O)c1ccc(C)cc1 | 16.8%
8 | CC1=C(C(=O)N2CCOCC2)CC(CC(=O)NCC2CCCCC2)C(=O)N1Cc1ccc(F)cc1 (stereo not given) | 14%
9 | O=C(CNC(c1ccccc1)c1ccccc1)Nc1ccc(F)cc1 | -6.64%
10 | CCOCCc1c(O)[nH]c(=S)[nH]c1=O | 5.12%
11 | COc1ccc(S(=O)(=O)NC(C)C(=O)N2CCCCCC2)cc1 (stereo not given) | -2.68%
12 | Clc1ccc(C2=CSC3=Nc4cccc5cccc(c45)N23)cc1 | 103% (active)
13 | COc1ccc(CCN2C(=O)N(c3ccc(OC)cc3)C(=O)C2CC(=O)Nc2ccc(OC)cc2)cc1 (stereo not given) | 4.43%
14 | Cc1nnc(SC(C)C(=O)Nc2ccc(S(=O)(=O)NC3CCCCC3)cc2)s1 (stereo not given) | 31.6% (active)
15 | Cc1ccc(S(=O)(=O)N2CCOCC2)cc1C(=O)NC(=S)N(Cc1ccccc1)C(C)C | -6.59%
16 | Cc1ccc(C(=O)NC2CC(C)(C)NC(C)(C)C2)c(C)c1 | -8.23%
17 | Oc1c(C=Nc2cccc3nsnc23)ccc2ccccc12 | 86% (active)
18 | Oc1ccc(N=Cc2c(O)ccc3ccccc23)cc1 | 63.1% (active)
19 | COc1ccc(C(=O)OCCN(C)C2CN(Cc3cn(Cc4cccc(C)c4)nn3)S(=O)(=O)C2)cc1OC (stereo not given) | -1.74%
20 | COC(=O)c1cc(C(=O)OCC(=O)Nc2cc(C)on2)cc([N+](=O)[O-])c1 | 4.92%
21 | COc1ccc(Br)cc1S(=O)(=O)N1CCN=C1C | -6.47%
22 | CCOC1=C2CN(S(=O)(=O)c3ccc(C)cc3)[C@H](c3cccs3)C[C@H]2[C@H]2C(=O)N(c3ccccc3)C(=O)[C@H]2C1 | -5.03%
23 | Cc1ccc([C@H]2C[C@H](O)[C@@H](n3cc(COC(=O)c4ccccc4)nn3)CN2C(=O)C2CCCCC2)cc1 | 9.18%

Row | SMILES | inhibition
24 | COc1ccc(CCn2c(O)c(C=NCCCn3ccnc3)c(=O)[nH]c2=O)cc1OC | 2.55%
25 | CC1(C)CN(CCc2ccccc2)C(=O)[C@H]1CC(=O)Nc1ccc(Br)cc1 | 21.8%
26 | CCOc1cc(S(=O)(=O)NC2CC(C)(C)NC(C)(C)C2)ccc1F | 13.1%
27 | Cc1ccc(OCc2nnc(SC/C=C/c3ccccc3)n2Cc2ccco2)cc1 | 31.9% (active)
28 | O=C(O)c1cc(S(=O)(=O)Nc2ccc3cn[nH]c3c2)ccc1Br | 36% (active)
29 | Cc1cc(C)nc(-n2ncc3c2CC(c2ccc(C(C)C)cc2)CC3=O)n1 (stereo not given) | 2.76%
30 | O=C1[C@@H](c2ccccc2)[C@@H](c2ccccc2)N1c1ccccc1 | -7.47%
31 | CC(C)c1ccc(O)c(CN2CCN(c3ccccc3)CC2)c1 | -12.4%
32 | CN(CC1CCCO1)S(=O)(=O)c1ccc(C(=O)Nc2ccc(F)cc2)cc1 (stereo not given) | 5.87%
33 | COc1cccc(NC(=O)CS(=O)(=O)c2cn(CC(=O)N3CCOCC3)c3ccccc23)c1 | 6.34%
34 | COc1cc(NC(=S)N2CCCC(C)C2)c(OC)cc1Cl (stereo not given) | 7.18%
35 | COc1ccc(NC(=O)NN2CCN(C)CC2)c(OC)c1 | 4.34%
36 | O=S1(=O)CC(N2CCN(CCO)CC2)CN1Cc1cn(Cc2ccc(Cl)cc2)nn1 (stereo not given) | -2.07%
37 | Cc1ccn2c(c1)nc(=O)c1cc(S(=O)(=O)N3CCC(C)CC3)ccc12 | -11.7%
38 | Cc1ccc2c(c1)C(c1ccccc1)N(C(=O)c1ccc(S(=O)(=O)N3CCOCC3)cc1)CC(=O)N2 (stereo not given) | -6.16%
39 | CCOc1ccc(-c2cn(S(=O)(=O)c3cccc4nsnc34)nc2N)cc1 | 7.56%
40 | CC(C)c1ccc(OCC(=O)N2CCCN(C)CC2)cc1 | 7.24%
41 | COc1cccc(NC(=O)Nc2nnc(N3CCCCC3C)s2)c1 (stereo not given) | 8.79%
42 | N#Cc1c(N)nc2c(c1N)CC(C(F)(F)F)O2 (stereo not given) | -10.2%
43 | O=C(O)c1ccc(NS(=O)(=O)c2ccc3c(c2)C(=O)c2cc(S(=O)(=O)Nc4ccc(C(=O)O)cc4)ccc2-3)cc1 | 14.6%
44 | CCC(C)CCN1CCN=C1N(C)C (stereo not given) | 10.6%
45 | CCCCCC(=O)N1C[C@H](O)[C@@H](n2cc(COC(=O)c3ccccc3)nn2)C[C@@H]1c1ccc(C)cc1 | 30.5% (active)
46 | COC(=O)[C@]12C[C@H](CC(=O)NCc3ccccc3)C(=O)N(CCC3=CCCCC3)C1=C[C@H](C(C)C)O[C@@H]2C1CC1 | 23.1%

Row | SMILES | inhibition
47 | O=C(N/N=C/c1ccc(O)c(O)c1)C1c2ccccc2Oc2ccccc21 | 4.82%
48 | CC1CCCCC12NC(=O)N(CC(=O)OCC(=O)NCc1ccc(F)cc1)C2=O (stereo not given) | 34.9% (active)
49 | COc1ccccc1CNC(=O)COC(=O)c1cccs1 | 0.12%
50 | CCn1c(C)nc2cc(C(=O)NNS(=O)(=O)c3ccc(C)cc3C)ccc21 | -9.65%
51 | COc1ccccc1C1C(C#N)=C(N)Oc2c1c(-c1ccccc1)nn2-c1ccccc1 (stereo not given) | 31% (active)
52 | Cc1ccc(Sc2cc(N3CCOCC3)nc(-c3ccccc3)n2)cc1 | 13.3%
53 | COc1ccc(C(=O)N2CCN(c3ccc(C(C)=O)cc3F)CC2)cc1S(=O)(=O)NC1CC1 | 12.2%
54 | CCOC(=O)NN1C(=O)c2ccccc2NC1c1ccccc1O (stereo not given) | -25.4%
55 | CCC(=O)N(C)C(c1ccccc1Cl)c1nnnn1-c1c(C)cccc1C (stereo not given) | -4.14%
56 | CCN(C[C@H]1N[C@@](CC)(C(=O)OC)[C@H]2C(=O)N(Cc3ccccc3)C(=O)[C@@H]12)S(=O)(=O)c1ccc(C(F)(F)F)cc1 | 29.7% (active)
57 | Cc1cccc(CN2CCC(n3nccc3NC(=O)c3ccccc3C)CC2)n1 | -2.72%
58 | COCCNC(=O)C1C(=O)Nc2ccccc2C(=O)N1c1ccc2c(c1)OCCO2 (stereo not given) | 26.3%
59 | NC(=O)COc1ccc(C23CC4CC(CC(C4)C2)C3)cc1 | -6.98%
60 | Cc1ccccc1CSc1nnc(-c2ccccc2)c(=O)[nH]1 | -2.29%
61 | CCCS(=O)(=O)NC(=O)C1(C)CCN(C(=O)c2sccc2C)C1 (stereo not given) | 47.1% (active)
62 | Cc1ccc(-c2nnc(SCC(=O)Nc3ccc(Oc4ccccc4)cc3)n2Cc2ccco2)cc1 | 6.1%
63 | O=C(Nc1cccc(S(=O)(=O)N2CCCC2)c1)c1cncc(Br)c1 | 6.4%
64 | Cn1cccc1C(=O)NC(=O)COC(=O)Cc1coc2ccc3ccccc3c12 | 5.02%
65 | CC(C)c1ccc(NC(=O)COC(=O)c2ccc(CN3CCCC3=O)cc2)cc1 | 3.69%
66 | Cc1ccc(-c2ccc(/C=C(\C#N)C(N)=S)o2)c([N+](=O)[O-])c1 | 16.7%
67 | O=C1NC[C@@H](CCCCN2CCN(CCc3ccc(O)cc3)C(=O)C2=O)N(CC2CCCCC2)C1=O | -7.64%
68 | Cc1ccc(CSc2nc(-c3ccccc3)c(C#N)c(=O)[nH]2)cc1 | 39.9% (active)
69 | C=CCSC1=C(C#N)C(c2cc(Br)c(O)c(OC)c2)CC(=O)N1 (stereo not given) | -4.94%

Row | SMILES | inhibition
70 | CC(=O)Nc1ccc(NC(=O)CSc2nnnn2-c2ccccc2F)cc1 | 2.7%
71 | CC(C)N1CCC(NC(=O)Nc2ccccc2)CC1 | -6.34%
72 | CCCCN(CC(=O)Nc1cccc(S(=O)(=O)N2CCCC2)c1)Cc1nc2ccccc2c(=O)[nH]1 | 3.14%
73 | COCCn1c(=O)[nH]c(=O)c2cc(C(=O)c3cc(OC)ccc3O)cnc21 | 16.3%
74 | CCc1cc(C(=O)N(CC)CC(=O)Nc2c(F)cccc2F)sc1C | 19.1%
75 | CCN1CCN(CC(=O)c2cc(OC)c(OC)c(OC)c2)CC1 | -2.49%
76 | O=C1NC(c2ccc(-c3ccccc3[N+](=O)[O-])o2)C(C(=O)c2ccc(Cl)cc2)C(O)(C(F)(F)F)N1 (stereo not given) | 38.5% (active)
77 | Oc1ccc(CNc2ccccc2O)cc1 | 37% (active)
78 | Cc1ccc(C)c(NS(=O)(=O)c2ccc(OCC(=O)NCc3cccnc3)cc2)c1 | 7.43%
79 | CC1CCCN(CC(O)COc2ccc3c(c2)OCO3)C1 (stereo not given) | 9.88%
80 | CC(=O)N=c1ncn(CC(COC(C)=O)OC(C)=O)c2nc[nH]c12 (stereo not given) | 6.99%
81 | Cc1ccc(NC(=S)N2CCN(c3ncccn3)CC2)cc1C | 2.37%
82 | COc1cc(C(=O)N2CCN(C/C=C/c3ccccc3)CC2)cc(OC)c1C | 11.4%
83 | COc1ccc(NC(=O)C[C@H]2C(=O)N(CCc3ccccc3)C[C@@H]2C)cc1 | 29.5% (active)
84 | COc1cccc(NC(=O)C(=O)c2cn(CC(=O)N3CCOCC3)c3ccccc23)c1 | 40.2% (active)
85 | CC(=O)N1CCN(c2ccc(NCc3ccc(C(C)C)cc3)cc2)CC1 | 34.2% (active)
86 | Cc1ccc(S(=O)(=O)N(c2cccc(C)c2)C2CCS(=O)(=O)C2)cc1 (stereo not given) | 4.15%
87 | COc1ccccc1C(=O)NCCC(=O)NN1C(=O)NC2(CCCCC2)C1=O | -3.82%
88 | CNc1ccc(SC#N)cc1 | 7.09%
89 | CCN(CC)C(=O)C1=C(C)N(Cc2ccc(F)cc2)C(=O)C(CC(=O)NCc2cccc3ccccc23)C1 (stereo not given) | 1.88%
90 | O=C(CNCc1ccco1)Nc1cc(S(=O)(=O)N2CCOCC2)ccc1N1CCCC1 | -3.18%
